# Assay results as given in PubChem BioAssay (EPA / NIEHS).
# Values joined by “and” are separate entries in the source; they are usually repeats but may differ in a detail not shown here. Identical values can stand only once. Some compounds were tested as several samples or in several runs, with calls that do not always agree. Active and inactive are the calls of the source. How the source made its calls: active means hit-call score of the fitted dose curve at least 0.9, where 1 is the maximum; inactive means score below 0.9.
# Assays:
# [1] = read-out: Epidermal growth factor receptor (EGFR), EGFR (gene 1956); experiment: BSK_hDFCGF_EGFR: BioMAP Diversity Plus: hDFCGF Assay for Epidermal growth factor receptor (EGFR) Biomarker Activity (AID 2283057); details: primary human foreskin fibroblasts; actives raise or lower the signal
# In short: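 EGFR levels by ELISA in human dermal fibroblast cultures, 24 h post-treatment, fitted bidirectionally versus DMSO. Parallel wells stained with sulforhodamine B to detect overt cytotoxicity.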
# [2] = read-out: Interleukin-8 (IL8), CXCL8 (gene 3576); experiment: BSK_hDFCGF_IL8: BioMAP Diversity Plus: hDFCGF Assay for Interleukin-8 (IL8) Biomarker Activity (AID 2283058); details: primary human foreskin fibroblasts; actives raise or lower the signal
# In short: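 IL-8 levels from compound-treated primary human fibroblasts were read by ELISA at 24 h, with DMSO serving as baseline for bidirectional fitting.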
# [3] = read-out: Macrophage colony-stimulating factor (MCSF), CSF1 (gene 1435); experiment: BSK_hDFCGF_MCSF: BioMAP Diversity Plus: hDFCGF Assay for Macrophage colony-stimulating factor (MCSF) Biomarker Activity (AID 2283060); details: primary human foreskin fibroblasts; actives raise or lower the signal
# In short: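 M-CSF levels, determined by ELISA, are taken at 24 h after dosing human skin fibroblasts. Responses in either direction are fitted with DMSO serving as the baseline.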
# [4] = BSK_hDFCGF_SRB: Viability Assessment in the BioMAP Diversity Plus: hDFCGF Assay (AID 2283061); details: primary human foreskin fibroblasts;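 further: cells exposed to compound for 24 h before the read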
# In short: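 Cells were dosed with test chemical, cultured 24 h, fixed with 10% TCA, then stained with 0.1% SRB and read at 560 nm. The fibroblasts were human foreskin primary cells, and DMSO served as baseline.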
# [5] = read-out: TIMP metallopeptidase inhibitor 1 (TIMP1), TIMP1 (gene 7076); experiment: BSK_hDFCGF_TIMP1: BioMAP Diversity Plus: hDFCGF Assay for TIMP metallopeptidase inhibitor 1 (TIMP1) Biomarker Activity (AID 2283062); details: primary human foreskin fibroblasts; actives raise or lower the signal
# In short: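 Fibroblasts from human foreskin are treated with test chemical and harvested at 24 h. TIMP-1 is quantified by ELISA, and gain or loss of signal is scored against DMSO.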
# [6] = read-out: Monokine induced gamma interferon (MIG), CXCL9 (gene 4283); experiment: BSK_hDFCGF_MIG: BioMAP Diversity Plus: hDFCGF Assay for Monokine induced gamma interferon (MIG) Biomarker Activity (AID 2283063); details: primary human foreskin fibroblasts; actives raise or lower the signal
# In short: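 MIG signal, determined by ELISA, reflects 24 h chemical exposure of human skin primary fibroblasts. DMSO serves as negative control and baseline.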
# [7] = read-out: Matrix Metallopeptidase 1 (MMP1), MMP1 (gene 4312); experiment: BSK_hDFCGF_MMP1: BioMAP Diversity Plus: hDFCGF Assay for Matrix Metallopeptidase 1 (MMP1) Biomarker Activity (AID 2283064); details: primary human foreskin fibroblasts; actives raise or lower the signal
# In short: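 Human foreskin fibroblasts exposed to chemical for 24 h; MMP1 detected by ELISA, with DMSO as baseline for bidirectional fitting.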
# [8] = read-out: Vascular cell adhesion molecule 1 (VCAM1), VCAM1 (gene 7412); experiment: BSK_hDFCGF_VCAM1: BioMAP Diversity Plus: hDFCGF Assay for Vascular cell adhesion molecule 1 (VCAM1) Biomarker Activity (AID 2283065); details: primary human foreskin fibroblasts; actives raise or lower the signal;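 further: VCAM-1 protein level quantified by ELISA after 24 h chemical exposure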
# In short: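 Cells are dosed, cultured for 24 h, then VCAM-1 is quantified by ELISA; signal increases and decreases are both fitted relative to DMSO.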
# [9] = read-out: Plasminogen activator inhibitor-1 (PAI1), SERPINE1 (gene 5054); experiment: BSK_hDFCGF_PAI1: BioMAP Diversity Plus: hDFCGF Assay for Plasminogen activator inhibitor-1 (PAI1) Biomarker Activity (AID 2283066); details: primary human foreskin fibroblasts; actives raise or lower the signal
# In short: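 PAI-1 levels in human dermal foreskin fibroblasts were quantified by ELISA 24 h after dosing, with gain or loss analysed against DMSO. Overt cytotoxicity was checked by sulforhodamine B total-protein staining in parallel cultures.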
# [10] = read-out: Intercellular Adhesion Molecule 1 (ICAM1), ICAM1 (gene 3383); experiment: BSK_KF3CT_ICAM1: BioMAP Diversity Plus: KF3CT Assay for Intercellular Adhesion Molecule 1 (ICAM1) Biomarker Activity (AID 2283067); details: primary human keratinocytes with fibroblasts; actives raise or lower the signal
# In short: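 Dose the keratinocyte/fibroblast co-culture, wait 24 h, measure ICAM-1 by ELISA, then fit increases or decreases against DMSO. Cytotoxicity is checked in parallel cultures by SRB total-protein staining.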
# [11] = read-out: Interferon-gamma inducible Protein 10 (IP10), CXCL10 (gene 3627); experiment: BSK_KF3CT_IP10: BioMAP Diversity Plus: KF3CT Assay for Interferon-gamma inducible Protein 10 (IP10) Biomarker Activity (AID 2283068); details: primary human keratinocytes with fibroblasts; actives raise or lower the signal
# In short: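 KF3CT co-culture (keratinocytes + foreskin fibroblasts), 24 h compound, IP-10 by ELISA; bidirectional fit vs DMSO baseline.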
# [12] = BSK_KF3CT_SRB: Viability Assessment in the BioMAP Diversity Plus: KF3CT Assay (AID 2283069); details: primary human keratinocytes with fibroblasts;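 further: fitted for both signal gain and loss against DMSO baseline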
# In short: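 Overt cytotoxicity is assessed as total protein by sulforhodamine B staining in parallel human skin co-cultures at 24 h after dosing. DMSO serves as negative control and baseline.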
# [13] = read-out: Interleukin-1 alpha (IL1a), IL1A (gene 3552); experiment: BSK_KF3CT_IL1a: BioMAP Diversity Plus: KF3CT Assay for Interleukin-1 alpha (IL1a) Biomarker Activity (AID 2283070); details: primary human keratinocytes with fibroblasts; actives raise or lower the signal
# In short: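 Readout is IL-1a level by ELISA, compared bidirectionally with DMSO as baseline. Cells: human keratinocytes co-cultured with foreskin fibroblasts, harvested 24 h post-dose.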
# [14] = read-out: TIMP metallopeptidase inhibitor 2 (TIMP2), TIMP2 (gene 7077); experiment: BSK_KF3CT_TIMP2: BioMAP Diversity Plus: KF3CT Assay for TIMP metallopeptidase inhibitor 2 (TIMP2) Biomarker Activity (AID 2283071); details: primary human keratinocytes with fibroblasts; actives raise or lower the signal
# In short: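 TIMP-2 measured by ELISA at 24 h in human keratinocyte/fibroblast primary co-cultures exposed to chemicals. Both increases and decreases were fitted against DMSO. Parallel cultures were stained with SRB for total protein as an overt-cytotoxicity check.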
# [15] = read-out: C-C motif chemokine 2 (Homo sapiens) (UniProt P13500); experiment: BSK_KF3CT_MCP1: BioMAP Diversity Plus: KF3CT Assay for Monocyte Chemoattractant Protein 1 (MCP1/CCL2) Biomarker Activity (AID 2283073); details: primary human keratinocytes with fibroblasts; actives raise or lower the signal
# In short: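 Keratinocytes and foreskin fibroblasts were co-cultured, dosed with chemical, and sampled 24 h later. MCP-1 was quantified by ELISA, and the endpoint was analyzed with bidirectional fitting using DMSO as negative control.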
# [16] = read-out: Matrix Metallopeptidase 9 (MMP9), MMP9 (gene 4318); experiment: BSK_KF3CT_MMP9: BioMAP Diversity Plus: KF3CT Assay for Matrix Metallopeptidase 9 (MMP9) Biomarker Activity (AID 2283074); details: primary human keratinocytes with fibroblasts; actives raise or lower the signal;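 further: MMP9 protein level quantified by ELISA in the co-culture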
# In short: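 Values come from bidirectional fitting relative to DMSO of MMP-9 levels, which were measured by ELISA. Measurements were taken 24 h after chemical dosing of a keratinocyte and foreskin fibroblast co-culture.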
# [17] = read-out: urokinase plasminogen activator (uPA), PLAU (gene 5328); experiment: BSK_KF3CT_uPA: BioMAP Diversity Plus: KF3CT Assay for urokinase plasminogen activator (uPA) Biomarker Activity (AID 2283075); details: primary human keratinocytes with fibroblasts; actives raise or lower the signal
# In short: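 Values derive from bidirectional fitting against DMSO controls. Keratinocyte/foreskin fibroblast co-cultures received chemical; 24 h later uPA was detected by ELISA, with SRB total-protein staining in parallel wells for overt cytotoxicity.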
# [18] = read-out: E-selectin (Homo sapiens) (UniProt P16581); experiment: BSK_LPS_Eselectin: BioMAP Diversity Plus: LPS Assay for Eselectin Biomarker Activity (AID 2283077); details: primary human HUVEC with PBMC; actives raise or lower the signal
# In short: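 Signal of E-selectin, detected by ELISA, served as the endpoint; cells were umbilical vein endothelium with PBMC, read 24 h after treatment. DMSO defined baseline, and both increases and decreases were fitted.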
# [19] = read-out: Interleukin-8 (IL8), CXCL8 (gene 3576); experiment: BSK_LPS_IL8: BioMAP Diversity Plus: LPS Assay for Interleukin-8 (IL8) Biomarker Activity (AID 2283078); details: primary human HUVEC with PBMC; actives raise or lower the signal
# In short: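 Endothelial cells and PBMC from human donors are co-cultured, treated with chemicals and LPS, then assayed for IL-8 by ELISA after 24 h. Parallel SRB staining (0.1% SRB after 10% TCA fixation, 560 nm) flags cytotoxicity.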
# [20] = read-out: Interleukin-1 alpha (IL1a), IL1A (gene 3552); experiment: BSK_LPS_IL1a: BioMAP Diversity Plus: LPS Assay for Interleukin-1 alpha (IL1a) Biomarker Activity (AID 2283080); details: primary human HUVEC with PBMC; actives raise or lower the signal
# In short: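 Measured: IL-1 alpha via ELISA at 24 h in LPS-activated human umbilical vein endothelium–PBMC co-culture. Baseline: DMSO, bidirectional fitting.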
# [21] = read-out: Monocyte Chemoattractant Protein-1 (MCP1), CCL2 (gene 6347); experiment: BSK_LPS_MCP1: BioMAP Diversity Plus: LPS Assay for Monocyte Chemoattractant Protein-1 (MCP1) Biomarker Activity (AID 2283081); details: primary human HUVEC with PBMC; actives raise or lower the signal
# In short: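 LPS-stimulated HUVEC/PBMC co-culture; chemical, 24 h; MCP-1 by ELISA; bidirectional fit vs DMSO; cytotoxicity via SRB (0.1% stain, 10% TCA fix, 560 nm) in parallel wells.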
# E-selectin (Homo sapiens), sequence (P16581 whole entry, looked up): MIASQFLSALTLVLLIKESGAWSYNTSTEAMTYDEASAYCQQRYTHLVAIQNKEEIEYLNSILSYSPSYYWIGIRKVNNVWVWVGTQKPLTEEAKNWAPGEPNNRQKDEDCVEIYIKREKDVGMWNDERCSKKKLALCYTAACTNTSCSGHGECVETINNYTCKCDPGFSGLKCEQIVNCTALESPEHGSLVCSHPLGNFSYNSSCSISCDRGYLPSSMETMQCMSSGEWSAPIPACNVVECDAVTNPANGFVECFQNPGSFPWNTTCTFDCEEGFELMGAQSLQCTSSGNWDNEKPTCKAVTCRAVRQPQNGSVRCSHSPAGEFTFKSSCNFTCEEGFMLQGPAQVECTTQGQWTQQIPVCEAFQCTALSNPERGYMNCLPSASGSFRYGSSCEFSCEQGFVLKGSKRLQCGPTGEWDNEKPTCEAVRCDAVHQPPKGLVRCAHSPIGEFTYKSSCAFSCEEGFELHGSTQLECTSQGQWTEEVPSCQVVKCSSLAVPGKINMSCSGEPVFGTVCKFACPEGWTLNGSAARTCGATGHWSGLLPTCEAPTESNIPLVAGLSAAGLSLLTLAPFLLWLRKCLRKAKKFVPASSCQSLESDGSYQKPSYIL
smiles,measurement,setting,value
[Cd+2].[Cl-].[Cl-],outcome,[1],inactive
same,AC50,[2],24.2 µM (active) and 23 µM (active)
same,AC50,[3],939 nM (active) and 1.2 µM (active)
same,outcome,[4],inactive
same,AC50,[5],1.12 µM (active) and 1.63 µM (active)
same,AC50,[6],9.86 µM (active) and 5.69 µM (active)
same,AC50,[7],3.97 µM (active) and 4.18 µM (active)
same,AC50,[8],1.9 µM (active) and 2.23 µM (active)
same,AC50,[9],601 nM (active) and 305 nM (active)
same,AC50,[10],29.2 µM (active) and 27.5 µM (active)
same,AC50,[11],35.2 µM (active) and 33.4 µM (active)
same,AC50,[12],32.4 µM (active) and 32.1 µM (active)
same,AC50,[13],33.8 µM (active) and 30.1 µM (active)
same,AC50,[14],28.2 µM (active) and 20 µM (active)
same,AC50,[15],20 µM (active) and 14.1 µM (active)
same,AC50,[16],16.2 µM (active) and 20.5 µM (active)
same,AC50,[17],32.6 µM (active) and 35.8 µM (active)
same,AC50,[18],32.8 µM (active) and 35.4 µM (active)
same,AC50,[19],28.9 µM (active)
same,outcome,[19],inactive
same,outcome,[20],inactive
same,outcome,[21],inactive
